Screening data from PubChem.
ELG1 genotox: genotoxicity induction in ELG1-luciferase HEK293T cells. HEK293T ELG1-luciferase reporter, luminescence, 16 h. Potency, µM (titrated, usually from 46 µM), inactives show top-dose activity change, positive = activation, usual class: activators. 1.3% of 330,000 active; note: % of control where 0% means no effect; nearly all actives have a fitted effect of over 60% in size
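After overnight (16 hr) compound treatment at 37 °C, ELG1-luciferase HEK293T cells were lysed with ONE-Glo; luminescence quantified 30 min later at room temperature.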
FLuc counter: counter-screen for miR-21 project: firefly luciferase inhibitors or activators; P08659; purified FLuc, Km substrates, luminescence inhibition; Potency, µM (highest dose often 57.5 µM), inactives show top-dose activity change, negative = inhibition, usual class: inhibitors; 6.9% of 360,000 active;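 note: plate controls were vehicle for no effect and reference inhibitor for full effect; nearly all actives have a fitted effect of over 55% in size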
Target sequence (P08659 whole entry, looked up): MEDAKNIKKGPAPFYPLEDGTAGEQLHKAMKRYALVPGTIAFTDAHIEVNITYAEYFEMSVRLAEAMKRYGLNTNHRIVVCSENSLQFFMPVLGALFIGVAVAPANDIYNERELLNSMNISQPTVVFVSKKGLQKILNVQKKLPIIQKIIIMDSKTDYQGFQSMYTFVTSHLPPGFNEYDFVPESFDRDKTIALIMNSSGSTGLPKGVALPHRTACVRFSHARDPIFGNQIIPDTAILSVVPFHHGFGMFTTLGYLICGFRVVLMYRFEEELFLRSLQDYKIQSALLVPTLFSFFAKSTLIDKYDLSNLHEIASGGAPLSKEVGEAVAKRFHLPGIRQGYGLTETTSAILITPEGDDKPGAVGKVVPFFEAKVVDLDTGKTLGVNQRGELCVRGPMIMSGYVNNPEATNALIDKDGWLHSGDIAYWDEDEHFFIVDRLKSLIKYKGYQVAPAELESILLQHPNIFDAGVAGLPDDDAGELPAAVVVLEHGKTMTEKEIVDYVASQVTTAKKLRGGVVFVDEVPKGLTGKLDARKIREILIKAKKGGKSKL
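Purified P. pyralis luciferase, 10 nM final, with Km-level 10 uM D-luciferin and 10 uM ATP in 50 mM Tris acetate pH 7.5, 10 mM Mg acetate, 0.01% Tween-20, 0.05% BSA; 6-point qHTS titration about 60 µM downward; luminescence read.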
Rab9 promoter act: activators of Rab9 promoter; Huh7 Rab9 promoter-luciferase reporter, luminescence, 24 h; Potency, µM (titrated, usually from 9.22 µM), inactives show at the top dose activation, negative = inhibition, hits mostly activators; 2.8% of 320,000 active; note: % of control where 0% means no effect; nearly all actives have a fitted effect of over 60% in size
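Promoter activation is measured as luciferase luminescence in Huh7 cells stably transfected with a Rab9 promoter–luciferase construct, following 24 h compound exposure at 37 °C and 10 min reagent incubation at ambient temperature.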
SMN2 splice up: increases expression of the SMN2 splice variant. HEK293 SMN2-luciferase splicing reporter, luminescence, 30-36 h. AID 1458. 2.8% of 210,000 active. Potency, µM (titrated, usually from 46.1 µM), for the others: at the top dose activity change, positive = activation, hits mostly activators; note: % of control where 0% means no effect; nearly all actives have a fitted effect of over 55% in size
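qHTS luciferase splicing reporter: luminescence rises when SMN2 exon 7 is included in transfected HEK293 cells. Compound exposure lasted 30-36 h at 37C, with 4.5 mM final sodium butyrate as control, followed by a ONE-Glo read.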
NPC1 promoter act: activates the NPC1 promoter; AID 485313; Potency, µM (highest dose often 9.22 µM), inactives show top-dose activation, actives largely listed as activators; Huh7 NPC1 promoter luciferase reporter, 24 h; 2.4% of 320,000 active; note: % of control where 0% means no effect; nearly all actives have a fitted effect of over 60% in size
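Stable NPC1-promoter luciferase Huh7 line; cpd (DMSO) 24 h, 37 °C, 5% CO2; Amplite luciferase reagent 10 min RT; luminescence readout. qHTS format.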
The depositor's hits bear a star; ? = inconclusive; nt = not tested or not shown; [ ] = dose if it differs, or a comment. This is a sample that favours compounds with a hit; in the whole collection about 7.5% have one here. Calls come from the whole dose curve; as a rule, active = well fitted curve in the direction sought with a large enough effect; inconclusive = small, poorly fitted or top-dose-only effect, or another doubt; inactive = no such curve, though single readings can be large; an effect the other way counts as inactive or inconclusive. Potency is the fitted concentration of half-maximal effect.

SMILES | ELG1 genotox | FLuc counter | Rab9 promoter act | SMN2 splice up | NPC1 promoter act
COc1ccc2c(c1)c(=O)oc1c(C)c(OCC(=O)N3CCc4ccccc4C3)ccc12 | 2% | -13% | 7% | -18% | -2%
CCCC(=O)Nc1ccc(NC(=O)c2ccccc2F)cn1 | 8% | ? | ? | nt | ?
Cn1c(=O)c2ncn(CC(=O)Nc3cccc(-c4nc5ccccc5s4)c3)c2n(C)c1=O | 3% | 3.8µM* | ? | -20% | 3.2µM*
COc1cccc(/C=N/Nc2ncnc(Cl)c2N)c1O | 13µM* | 9.5µM* | -24% | nt | -15%
Cc1noc(Cn2c(=O)c3cc4c(cc3n(CC(=O)Nc3cccc(Cl)c3)c2=O)OCO4)n1 | nt | -10% | nt | nt | nt
Cc1ccc(C(=O)N/N=C/c2ccc3c(c2)OCO3)o1 | ? | 6µM* | 2.8µM* | 13µM* | 3.2µM*
COc1ccc(N2CCN(CCCNC(=O)c3sc4ncccc4c3-n3cccc3)CC2)cc1 | nt | 3% | nt | nt | nt
Cc1csc2c(N3CCCCC3)ncnc12 | 10% | 13µM* | 19% | nt | ?
COc1ccc(C(=O)N2CCNC(=O)C2)cc1S(=O)(=O)Nc1ccc(Br)cc1 | 1% | -1% | -1% | nt | -5%
O=C(Nc1nc(-c2cccs2)cs1)c1ccco1 | 10µM* | 8.5µM* | 3.2µM* | 13µM* | 4µM*
CCNc1ncc2nc(CCc3ccccc3)c(=O)n(C)c2n1 | nt | nt | nt | 13µM* | nt
O=C(/C=C/c1ccco1)NC(=S)Nc1ccccc1O | 13% | ? | 4µM* | ? | ?
CCCS(=O)(=O)Nc1cccc(-c2cn3c(n2)SCC3)c1 | 0% | -2% | 0% | nt | -2%
N/C(=N\OC(=O)Cc1ccccc1)c1cccc(Br)c1 | 8% | 17µM* | 1% | 6% | 0%
Cc1[nH]n(C(N)=S)c(=O)c1N=Nc1cccc([N+](=O)[O-])c1C | ? | 8.5µM* | 2.5µM* | nt | ?
O=C(NCCO)c1ccc2c3n(nc2c1)-c1ccccc1CO3 | ? | 2.1µM* | 2.8µM* | nt | 0.5µM*
N#C/C(=C(/O)CSc1ccccn1)c1nc2ccccc2s1 | 6% | 21µM* | -6% | 77% | 0%
COc1ccc(-c2nnc(NC(=O)c3cc(C)on3)s2)cc1 | ? | 12µM* | -1% | ? | 9%
CC(C)Oc1ccc(N2C(=O)c3ccccc3C2=O)cc1 | ? | 7.6µM* | 0% | -18% | 1%
Cc1nc2ccccc2n1CCCOc1ccccc1 | 14% | 11µM* | 17% | -26% | 12%
O=C(Nc1cccc(F)c1)c1ccc(CSc2ccccc2)o1 | 19% | 19µM* | 21% | ? | 23%
Cc1ccc(NS(=O)(=O)c2ccc(Cl)c(NC(=S)NC(=O)C3CCCCC3)c2)cc1Cl | -10% | 0% | -3% | -1% | -6%
CC(=O)N1CCCc2cc(S(=O)(=O)N(C)CC(=O)Nc3ccc(F)c(Cl)c3)ccc21 | nt | -7% | nt | nt | nt
NS(=O)(=O)c1ccc(CCNC(=O)c2cc3ccccc3oc2=O)cc1 | 4% | -2% | 8% | nt | -1%
Cc1ccc(C(=O)c2oc3nc(C)cc(C)c3c2N)cc1 | 2% | 13µM* | -10% | -4% | -1%
SMILES | ELG1 genotox | FLuc counter | Rab9 promoter act | SMN2 splice up | NPC1 promoter act
CCCOc1ccc(CSc2nc3ccccc3[nH]2)cc1 | ? | 2.1µM* | ? | 20% | 25%
O=C(Cc1cccs1)Nc1cccc(-c2nc3cc4ccccc4cc3[nH]2)c1 | ? | 0.85µM* | 1.8µM* | 6.3µM* | 1.6µM*
O=C(O)c1ccc2c(c1)SC1=NS(=O)(=O)CCN12 | -1% | 2% | 1% | nt | 2%
CCCn1nnc(NC(=O)c2cccc(OCC(C)C)c2)n1 | 16% | ? | 26% | 6% | 23%
COc1cccc(NC(=O)Nc2nc(SC(C)(C)C)ns2)c1 | 2% | 11µM* | 8% | nt | 17%
COc1ccc(CN(C(=O)Nc2ccccc2)c2ccccn2)cc1OC | nt | -2% | nt | nt | nt
CN(C)c1ccc(/C=C(/C#N)C(=O)NCc2ccccc2)o1 | ? | ? | ? | 13µM* | ?
CC(=O)Nc1nonc1NC(=O)c1ccc(F)cc1 | 2% | -1% | 22% | 18% | 0%
